Among the data in the supplement of paper PMC4188521 are cell viability remaining values, retold here.

Compound in the experiment: CCc1cnn2c(NCc3ccc[n+]([O-])c3)cc(N3CCCC[C@H]3CCO)nc12 [dinaciclib]
Put plainly: cell viability remaining relative to DMSO control; higher = less cytotoxic (more viable cells). As to conditions: 100 nM; 24 h. The method, then:
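Solid tumor cell lines were treated with dinaciclib (100 nM) for 24 hr. Viability was measured by CellTiter-Glo ATP luminescence and expressed as % of DMSO-treated control wells (mean of 2-6 plates, triplicate wells per plate).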
In the case of SCC25, the cell viability remaining came out at 20.5%.
The value for GRM was 47%; that for YAPC was 56.3%; that for SKNAS was 35%.
With H520, the cell viability remaining came out at 30.8%.
Consider CFPAC1, for which the cell viability remaining stood at 85.5%.
In the case of H1703, the cell viability remaining came out at 5.5%.
Take HEC59: the cell viability remaining came to 67.6%.
In the case of SW1271, the cell viability remaining worked out at 80.7%.
The same measure for HS294T: 52.6%; for EFO21: 93.6%.
The same measure for HCT8: 51.3%; for OE33: 51.6%; for SNU5: 69.5%.
Consider H526, for which the cell viability remaining was 16.7%.
For the target OVSAHO, the cell viability remaining worked out at 61.8%.
Turning to RL952, the cell viability remaining was 33.4%.
On to D283MED, for which the cell viability remaining is 43%.
The same measure for SKMEL3: 42.9%.
The value for OVTOKO was 95.4%.
The value for HS746T was 83%; that for DU145 was 81.7%.
A375: the cell viability remaining was determined as 62%.
Turning to HCC1806, the cell viability remaining turned out to be 60%.
The value for G401 was 10.4%.
As for COLO704, the cell viability remaining is 78.2%.
Turning to H82, the cell viability remaining was 12.6%.
The value for JIMT1 was 66.2%.
In the case of H661, the cell viability remaining stood at 34.6%.
The same measure for SW1417: 83.7%; for RMGI: 83.4%; for T98G: 53.4%.
For HUPT4, the cell viability remaining was 9.8%.
On to AZ521, for which the cell viability remaining stood at 56.1%.
Take HEC251: the cell viability remaining stood at 91.8%.
On to OVCAR4, for which the cell viability remaining worked out at 49.6%.
The same measure for RKO: 49.6%; for MALME3M: 54.4%.
The same measure for H146: 86.5%; for SKMEL24: 81.7%.
